Source: PubChem BioAssay
An excerpt weighted towards active compounds, which were near 2.1% of everything screened.
IDE cell inh – cellular human IDE inhibition; HEK cells, FAbetaB cleavage, fluorescence polarization; inhibition, % at 5.59 µM; actives 0.41% (n = 320,000);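 active means percent inhibition above the average of all tested compounds plus 3 SD, set per screening campaign, cut at about 16% in these data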;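 further: IDE supplied by intact live HEK cells; FP after avidin binding of uncleaved biotin substrate so inhibition keeps polarization high; 0% = DMSO wells and 100% = 60 µM reference IDE inhibitor Ii1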
LANA-H2A inh – blocks KSHV LANA binding to histone H2A/H2B; Q9QR71; cell-free LANA-H2A/H2B peptide, fluorescence polarization; inhibition, % (concentration not given with the values); actives 0.6% (n = 320,000); AID 2629; in the data active means inhibition mostly above about 10%, no sharp cut-off; inactive means mostly below about 6.7%
SUMO Mot1 rescue – blocks SUMOylation pathway, rescuing yeast Mot1-301 growth | S. cerevisiae Mot1-301 growth rescue, ATP luminescence, 38.5C; percent above DMSO median, 100 means doubled | growth rescue, % at 18.8 µM | actives 1% (n = 320,000) | AID 2716;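 active means every valid replicate shows activation above 250% relative to neutral control wells; inactive means the rest, any valid replicate at or below 250%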;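 further: OY570 slx delta 5 strain wells were the positive control but not used for scaling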
HDAC3 inh – inhibitors of human histone deacetylase 3. O15379. recombinant HDAC3, fluorogenic peptide/trypsin coupled, fluorescence. inhibition, % at 8.3 µM. actives 0.15% (n = 320,000); in the data active means inhibition above about 26%, passing the limit was not always enough
Target sequence (O15379 whole entry, looked up): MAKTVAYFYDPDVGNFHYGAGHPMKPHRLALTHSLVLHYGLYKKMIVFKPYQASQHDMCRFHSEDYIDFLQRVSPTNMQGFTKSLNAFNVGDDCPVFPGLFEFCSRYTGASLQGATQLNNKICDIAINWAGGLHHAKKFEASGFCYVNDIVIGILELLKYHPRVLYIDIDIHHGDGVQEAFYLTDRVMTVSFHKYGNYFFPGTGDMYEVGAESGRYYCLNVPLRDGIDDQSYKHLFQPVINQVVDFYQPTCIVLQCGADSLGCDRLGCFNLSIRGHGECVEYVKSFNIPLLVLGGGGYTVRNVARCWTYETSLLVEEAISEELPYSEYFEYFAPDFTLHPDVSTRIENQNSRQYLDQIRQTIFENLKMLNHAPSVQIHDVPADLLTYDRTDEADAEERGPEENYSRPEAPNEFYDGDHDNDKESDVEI
IDE cell activ – activators of human insulin-degrading enzyme in cells | HEK cells, FAbeta-B cleavage, fluorescence polarization; 0% vehicle, 100% cell-free pure enzyme wells | activation, % at 5.96 µM | actives 0.073% (n = 340,000) | AID 493087;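 active means activation above the mean of all tested compounds plus 3 SD, set per screening campaign, cut at about 17% in these data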
Numbers without * were called inactive; ? = inconclusive; / = no result shown; + = active, no number; ! = not confirmed by another sample.

SMILES	IDE cell inh	LANA-H2A inh	SUMO Mot1 rescue	HDAC3 inh	IDE cell activ
O=C(NC1CCC1)C1CCC(=O)N(Cc2cccc(F)c2)C1 (stereo not given)	/	38*	0	-7	2
COC(=O)c1ccc(OC(=O)c2cccnc2)cc1	1	0	2	42*	6
c1ccc(COc2ccc(OCCN3CCCC3)cc2)cc1	-2	/	334	/	4
CCN(CC(=O)NCc1cccs1)C(=O)/C=C/c1ccc(Cl)c(Cl)c1	2	5	0	-1	5
COc1cc(C(=O)NNC(=O)CNC(=O)C2CCCCC2)ccc1OC(C)C	-3	1	2	-2	5
CCOC(=O)C1(Cc2ccccc2C(F)(F)F)CCN(CCCn2cccn2)CC1	7	14*	-5	1	13
CC(O)CNc1nc2c(c(=O)n(Cc3ccccc3)c(=O)n2C)n1C (stereo not given)	-2	-1	0	-7	-3
CC1(C)C2CCC1(C)C(OCC[N+](C)(C)CC(=O)OC1CCCCC1)C2 (stereo not given)	7	27*	45	3	3
Cc1cccn2c(=O)c3cc(C#N)c(=NC(=O)c4ccncc4)n(CCCOC(C)C)c3nc12	4	8.9*	8	-219	8
Cc1c(N2C(=O)/C(=C3\C(=O)N(CC(=O)O)c4ccccc43)SC2=S)c(=O)n(-c2ccccc2)n1C	5	22*	-16	9	-5
CC1(C)CC(=O)C=C(Nc2cccc(F)c2)C1	-5	3	-9	11	3
CCCC(O)(c1ccc(Cl)cc1)C(CN1CCOCC1)c1ccc(Cl)cc1 (stereo not given)	-2	4	292*	-2	3
CC(=O)N1CCc2cc(S(=O)(=O)CCC(=O)N3CCN(c4ccccc4)CC3)ccc21	7	-3	149	-6	3
Cc1ccc(S(=O)(=O)N2CCOC2CNC(=O)C(=O)NCCc2c[nH]c3ccccc23)cc1 (stereo not given)	1	42*	-7	0	5
CCOC(=O)N1CCN(c2nc(-c3ccc(F)cc3)cs2)CC1	17*	6	-1	2	-7
O=C1C(Cl)=C(NCc2ccco2)C(=O)c2ccccc21	/	/	/	/	1
Cc1ccc(C(=O)O/N=C(\c2ccccc2)c2ccncc2)cc1	-1	6	12	36*	/
COc1cc(C(=O)OCC(=O)N(CC(C)C)C2CCS(=O)(=O)C2)cc(OC)c1C (stereo not given)	-5	1	-5	-1	-4
CC(C)(C)C(=O)c1sc2nc(-c3cccs3)cc(C(F)(F)F)c2c1N	-2	0	9	1	3
CCOc1ccc(N(CC(=O)Nc2cccc(Br)c2)S(C)(=O)=O)cc1	11	36*	-11	9	0
COC(=O)CCC(=O)Nc1nc(-c2ccccc2)cs1	1	-1	334*	17	3
NC(=O)COc1ccc(/C=C2\C(=O)ON=C2c2ccccc2)cc1	7	-1	-9	-1	11
COCCn1c(Cc2ccccc2)nnc1SCC(=O)NC1CCCCC1	-3	-2	-15	0	2
CSc1cccc(CN2CCC(CO)(Cc3ccccc3)CC2)c1	0	3	459*	5	-3
COc1ccc(NC(=O)CN(C)C(=O)/C=C/c2cn(-c3ccccc3)nc2-c2cccs2)cc1	-2	0	-12	?	-2
SMILES	IDE cell inh	LANA-H2A inh	SUMO Mot1 rescue	HDAC3 inh	IDE cell activ
c1csc(CNc2ncnc3ccc(-c4ccc5c(c4)OCCO5)cc23)c1	0	0	167	0	7
CN1/C(=C\C=C(C#N)C#N)C(C)(C)c2ccccc21	8	45*	34	-5	-3
Cc1nn(C(C)(C)C)c(OC(=O)c2ccc3c(c2)OCO3)c1Sc1ccccc1	2	3	109	9	2
O=C(c1ccco1)N1CCCC(c2nc3c(nnn3Cc3ccc(F)cc3)c(=O)[nH]2)C1 (stereo not given)	1	-5	-19	-2	6
CC(C)(C)C(=O)Nc1cccc(OC(F)(F)C(F)Cl)c1 (stereo not given)	0	32*	121	5	4
COc1cccc(NC(=O)C(OC(=O)c2cnc(C)cn2)c2ccccc2)c1 (stereo not given)	-4	6	/	-2	0
CC(C)(C)OC(=O)N[C@@H](Cc1ccccc1)c1nnc(S(=O)(=O)Cc2cccc(F)c2)o1	1	-2	275*	69*	/
CCn1c(SCC(=O)N2CCc3ccccc32)nc2c(c1=O)SC(C)C2 (stereo not given)	-1	-1	343*	0	/
CCCC(=O)n1nc(-c2ccco2)nc1SCc1ccccc1	2	2	2	48*	6
Brc1cccc(-c2n[nH]c(-c3ccccc3)n2)c1	1	17*	49	5	4
CCSc1nnc(-c2ccncc2)o1	1	-1	0	7	5
Cc1c(C2(O)CCCCC2)[nH]c2ccc(C(F)(F)F)cc12	-3	1	301*	12	-8
Cc1ccc(S(=O)(=O)N(CC(=O)Nc2ccccc2)C(=O)N2CCN(C)CC2)cc1	-6	-3	-18	2	7
CCN(CC(=O)Nc1ccc(NC(C)=O)cc1)C(=O)c1ccc(C(=O)c2ccccc2)cc1	2	-1	15	-8	5
CCOc1ccc(OCCC(=O)N(CCCOC)c2c(N)n(Cc3ccccc3)c(=O)[nH]c2=O)cc1	0	6	-11	-5	0
COc1ccc(NC(=O)C2CCCN(C(=O)c3ccc(Cl)cc3)C2)cc1Cl (stereo not given)	0	1	2	2	4
O=C(NC1CCCCC1)C(c1ccco1)N(C(=O)c1csnn1)c1cccc(F)c1 (stereo not given)	2	-5	-5	-3	-5
COC(=O)CCC(=O)Nc1sc(Cc2ccccc2)c(C)c1C(N)=O	2	22*	-26	1	-14
Cc1cc(NC(=O)c2cc(-c3ccc(OC(C)C)cc3)nc3ccccc23)no1	1	2	312*	-7	-6
N#Cc1c(SCC(=O)Nc2nccs2)sc2c(O)cc(=O)[nH]c12	-1	3	7	3	1
O=C(CSc1ccccc1F)Nc1ccc(N2CCOCC2)cc1	-2	18*	11	-1	3
CCc1ccc2oc(=O)cc(CN3CCC(C)CC3)c2c1	8	21*	-14	-2	4
CN(Cc1ccccc1)C(=O)c1[nH]cnc1C(=O)N[C@@H](Cc1ccccc1)C(=O)OCc1ccccc1	1	-1	-20	33*	0
N#CCC(=O)N1CCN(Cc2ccc3c(c2)OCO3)CC1	-9	0	1	/	/
S=c1[nH]nc(Nc2ccccc2Cl)s1	7	4	-10	16	-3
Cc1ccc(Nc2nc(N3CCOCC3)nc(N3CCOCC3)n2)cc1	1	-2	-13	0	2
O=[N+]([O-])c1ccc(S(=O)(=O)N2CCN(C3CCN(Cc4ccccc4)CC3)CC2)cc1	-5	4	379*	0	-2
O=C1CC2CCCN2C=C1I (stereo not given)	1	2	6	2	2
